For 93 compounds, max response and Potency results are on record in PubChem BioAssay AID651813 (National Center for Advancing Translational Sciences (NCATS), 2012).

Each structure is given as a SMILES string. Hit rate of the full screen: of about 2,100 compounds, about 1,100 (52%) were called active. About 27% were inconclusive and are not listed. Calls follow the shape of the dose curve; as a rule, active = well fitted inhibition curve with a large enough effect; inconclusive = small, poorly fitted or top-dose-only effect; inactive = no such curve, though single readings can be large or run the other way. The set was probably picked from earlier hits. Some of the results follow.
Potency is read from the fitted curve at half-maximal effect.

Sequence of DNA dC->dU-editing enzyme APOBEC-3G (Homo sapiens) (Q9HC16 whole entry, looked up): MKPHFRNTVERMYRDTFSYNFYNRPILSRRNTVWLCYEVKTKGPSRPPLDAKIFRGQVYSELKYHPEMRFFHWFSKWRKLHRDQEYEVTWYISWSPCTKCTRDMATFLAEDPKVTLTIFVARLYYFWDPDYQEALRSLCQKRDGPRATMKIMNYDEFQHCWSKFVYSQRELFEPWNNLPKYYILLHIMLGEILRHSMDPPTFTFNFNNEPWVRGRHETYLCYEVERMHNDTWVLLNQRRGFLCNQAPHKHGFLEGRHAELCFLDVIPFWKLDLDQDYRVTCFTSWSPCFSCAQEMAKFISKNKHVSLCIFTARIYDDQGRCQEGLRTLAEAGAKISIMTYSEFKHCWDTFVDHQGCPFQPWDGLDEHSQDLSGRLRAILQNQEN

This experiment concerns the target DNA dC->dU-editing enzyme APOBEC-3G (Homo sapiens) (UniProt Q9HC16). Briefly: qHTS for inhibitors of Vif-A3G interactions: Cherry picks counterscreen.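 Also: hits raise yellow fluorescence by blocking Vif-driven A3G-eYFP degradation; nearly all actives have a fitted effect of over 70% in size.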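 As to max response: max response given as percent of control signal.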 Particulars: HeLa A3G-eYFP + Vif (tagged APOBEC3G with the HIV-1 protein that degrades it), eYFP fluorescence, 24 h. In short, it runs like this: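 HeLa cells stably expressing A3G-eYFP and Vif were treated for 24 h at 37 deg C with compounds at several concentrations; yellow fluorescence (Ex 488 nm, Em 500-530 nm) read by Acumen Explorer, MG132 as positive control.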
A general note: Quantitative high-throughput screening tests each substance at several concentrations.
Turning to `COCCNC(=S)N/N=C(\C)c1ccc(OC(F)F)cc1`, the max response was -0.557% (inactive).
Take `Cc1ccc(C=Nc2ccccc2C(N)=O)s1`: the Potency was 2.5 µM (active).
For the compound `CC[n+]1ccccc1/C=C/c1ccc(N(C)C)cc1`, the Potency is 20.6 µM (active).
For `O=C(Nc1nc2c(F)cccc2s1)c1ccc([N+](=O)[O-])o1`, the max response was -8.08% (inactive).
Consider `Cc1cc(N2CCCC2)ccc1/C=C1\NC(=S)N(C)C1=O`, for which the Potency was 1.64 µM (active).
With `COc1ccc(-c2ccc3c(c2)S(=O)(=O)c2cccc(C(=O)NCCOc4ccccc4)c2C3=O)cc1OC`, the Potency is 14 µM (active).
With `CCN(CCCN(C)C)c1ccc(/C=C/c2ccnc3ccccc23)cc1`, the Potency was 18.4 µM (active).
`O=[N+]([O-])c1ccc(N/N=C\c2cccn2-c2ccccc2)nc1`: the Potency is 15.8 µM (active).
Take `COc1ccc(-n2nnnc2-c2ccccc2)cc1`: the Potency is 3.14 µM (active).
As for `Cc1ccc(NC(=O)c2ccc([N+](=O)[O-])s2)cc1S(=O)(=O)N1CCOCC1`, the max response is -5.77% (inactive).
Take `CN(C)c1ccc(/C=C(\C#N)C(=O)Nc2nc3c(s2)CCN(Cc2ccccc2)C3)cc1`: the Potency is 0.396 µM (active).
As to `COc1cc2cc(-c3ccc(OC)c(OC)c3C)nc(N)c2cc1OC`, the Potency is 2.8 µM (active).
In the case of `COc1cc(/C=C2\SC(=Nc3cccnc3)NC2=O)cc(OC)c1OC`, the max response was -29.3% (inactive).
As for `C=C(C(=O)c1ccccc1)C(NC(C)(C)C)c1ccccc1` (stereo not drawn), the Potency is 14 µM (active).
On the same count and under the same terms, the figure for `CCC(=O)NC(c1ccc(OC)cc1)c1c(O)ccc2ccccc12` (stereo not drawn) is 9.94 µM (active); for `CC[n+]1ccccc1/C=C1\Sc2ccc(C)cc2N1C` it is 20.6 µM (active).
With `Cc1ccc(NC(=S)Nc2ccccn2)c(C)c1`, the max response is -5.64% (inactive).
In the case of `CCOC(=O)c1c(C)sc(-c2c(-c3ccccc3)[nH]c3[nH]c(=O)[nH]c(=O)c23)c1O`, the Potency is 18.4 µM (active).
With `COc1ccc(Nc2nc3cc(C)ccc3cc2C#N)cc1`, the Potency was 18.4 µM (active).
Take `CSCC[C@H](NC(=O)[C@H](Cc1ccccc1)n1c(=O)[nH]c2ccccc2c1=O)C(=O)N1CCC[C@@H]1C(=O)O`: the max response was 6.25% (inactive).
Turning to `CC(=O)Nc1ccc(NC(=O)C/C(C)=N/NC(N)=S)cc1`, the max response was 2.45% (inactive).
For `CCS(=O)(=O)c1nn2c(N)c(/C=C3/C=CC(=O)C(OC)=C3)c(=O)nc2s1`, the max response was 52.9% (inactive).
Turning to `CCn1c(SCC(=O)Nc2cccc(O)c2)nc2c1c(=O)n(C)c(=O)n2C`, the max response is -1.18% (inactive).
For `Cc1ccc(NC2=C(Cl)C(=O)N(C3CCCCC3)C2=O)cc1`, the max response was 6.01% (inactive).
`COc1cc2nc(SCC(=O)NCc3ccco3)n(Cc3ccc(Cl)cc3)c(=O)c2cc1OC`: the max response was -29.6% (inactive).
Take `CS(=O)(=O)N1N=C(c2ccccc2)CC1c1ccc2c(c1)OCO2` (stereo not drawn): the Potency was 12.5 µM (active).
For the compound `O=C(/C=C/c1cccs1)NCc1ccc2c(c1)OCO2`, the max response is -24.4% (inactive).
On the same count and under the same terms, the figure for `CCOC(=O)c1csc(NC(=O)c2cc(-c3ccccn3)nc3ccccc23)n1` is -7.52% (inactive).
As for `CC(C)(C)c1ccc(Oc2ccc(NC(=O)c3ccccc3C(=O)O)cn2)cc1`, the max response was 6.3% (inactive).
`CCOC(=O)CSC1=C(C#N)C(c2ccc(C)s2)CC(=O)N1` (stereo not drawn): the Potency was 1.77 µM (active).
For the compound `Cc1cc(C)nc(-n2nc(C)cc2NC(=O)c2ccc(F)cc2F)n1`, the max response is -9.45% (inactive).
Consider `COc1cc(OC)c(OC)cc1/C=C1\CC(C)C/C(=C\c2cc(OC)c(OC)cc2OC)C1=O` (stereo not drawn), for which the Potency was 20.6 µM (active).
The same measure, in the same setting: the figure for `C/C(=N/Nc1ccc([N+](=O)[O-])cc1)c1c[nH]c2ccccc12` is 18.4 µM (active).
With `COc1ccc2nc3ccccc3nc2c1NC(=O)c1ccc(Br)cc1`, the Potency is 14.6 µM (active).
Turning to `CCCCN1C(=O)C2Cc3c([nH]c4ccccc34)CN2C1=S` (stereo not drawn), the Potency was 15.8 µM (active).
Consider `COc1ccc(NC(=O)C(NC(=O)/C=C\c2ccc3c(c2)OCO3)c2ccccc2)cc1` (stereo not drawn), for which the max response is -17% (inactive).
Take `COc1ccc(OCCCC(=O)N2CCN(S(=O)(=O)c3cccc(F)c3)CC2)cc1`: the max response is 2.87% (inactive).
In the case of `O=c1cc(-c2ccccc2)[nH]c2ccccc12`, the Potency was 3.14 µM (active).
For `O=C1Nc2ccc(Br)cc2C12NNc1ccccc1O2` (stereo not drawn), the Potency is 15.8 µM (active).
In the case of `Cc1ccc(F)c(S(=O)(=O)NC(=O)C2(C)CCN2C(=O)Cc2ccc(Cl)cc2Cl)c1` (stereo not drawn), the max response is 13% (inactive).
For the compound `CC(C)n1cc(/C=C2\NC(=O)N(c3cccc(Cl)c3)C2=O)c2ccccc21`, the Potency was 14 µM (active).
With `Cc1cccc(C(=O)NC(=S)N2CCc3ccccc3C2)c1`, the max response was -2.8% (inactive).
In the case of `COc1cc(/C=C2\SC(=Nc3ccccc3)NC2=O)cc(Cl)c1O`, the Potency was 3.66 µM (active).
`CCc1ccc(CNC(=O)Cc2ccc(NC(=O)C3=C(C)OCCS3)cc2)cc1`: the Potency was 0.886 µM (active).
For the compound `COc1cc2c(c(OC)c1OC)-c1ccc(N(C)CC(OC)OC)c(=O)cc1[C@@H](NC(C)=O)CC2`, the Potency was 0.559 µM (active).
For the compound `COc1ccc(NC(=O)C2(C)Cc3c(-c4ccc5c(c4)OCO5)ccnc3O2)cn1` (stereo not drawn), the Potency was 7.04 µM (active).
As for `COCCN(CCOC)Cc1c(O)ccc2c1O/C(=C\c1ccc(C)o1)C2=O`, the max response was -11.8% (inactive).
Regarding `Cc1ccc(N/C(N)=N/c2nc(CSc3nnc(C)s3)cc(=O)[nH]2)c(C)c1`, the Potency was 2.8 µM (active).
On to `COc1cccc(C(=O)Nc2ccc(N3CCCC3)cc2)c1`, for which the Potency is 5.59 µM (active).
Still for that read-out and setting: the figure for `COc1ccc(NC2=CC(=O)CC(c3ccccc3)C2)c(OC)c1` (stereo not drawn) is 11.2 µM (active); for `COc1ccc(N(C)S(=O)(=O)c2cccc3cccnc23)c(OC)c1` it is 14 µM (active); for `CCOc1cccc(-n2nnnc2-c2ccc(OC)cc2)c1` it is 4.98 µM (active).
In the case of `COc1ccc(/C=N/NC(=O)c2ccccc2Cl)cc1CSc1nc2ccccc2s1`, the Potency is 3.14 µM (active).
Still for that read-out and setting: the figure for `O=C1c2ccccc2C(=O)c2c(/C=C/N3CCCCC3)ccnc21` is 23.1 µM (active); for `Cc1cc(C)c(S(=O)(=O)Oc2ccccc2[N+](=O)[O-])c(C)c1` it is 3.53 µM (active).
Same read-out and setting: the figure for `CCc1ccc(N=Nc2ccc(O)c3[nH]cnc23)cc1` is 7.31 µM (active).
On to `CN(C)c1ccc(/C=N/NC(=O)c2ccccc2Cl)cc1`, for which the Potency was 4.98 µM (active).
Consider `C=C(/C=C/c1ccc(N(C)C)cc1)c1nc2ccccc2s1`, for which the Potency was 16.4 µM (active).
Consider `Cc1nc2cc(NC(=O)CSc3nc4c(C)cccc4cc3C#N)ccc2s1`, for which the Potency was 20.6 µM (active).
Turning to `COc1ccc(NC(=O)/C(C#N)=C/C=C/c2ccco2)cc1`, the Potency is 11.2 µM (active).
Consider `NC(=O)C1CCN(c2nc3ccccc3nc2NS(=O)(=O)c2ccc(Br)cc2)CC1`, for which the max response was -5.92% (inactive).
As for `Cc1cccc(C)c1OCCNC(=O)C(=O)NCc1ccco1`, the Potency was 2.8 µM (active).
`C=CCNC(=O)C(C#N)c1nc2ccccc2nc1N1CCN(Cc2ccccc2)CC1` (stereo not drawn): the max response was -10.2% (inactive).
The same measure, in the same setting: the figure for `O=C(CC1CC2CCC1C2)Nc1nc(-c2ccccn2)cs1` (stereo not drawn) is 10.6% (inactive).
Consider `CC(C)NC(=S)N/N=C1\CCCCc2ccccc21`, for which the max response is -0.219% (inactive).
Regarding `CCCC1=[N+](CC(=O)c2ccc(Br)cc2)CCn2cccc21`, the max response was -25.2% (inactive).
For `O=C1CSC(=S)N1Cc1cccnc1`, the Potency was 4.11 µM (active).
Same read-out and setting: the figure for `Cc1cc(N/N=C/c2ccc([N+](=O)[O-])o2)nc2ccccc12` is 23.1 µM (active); for `Cc1ccc(NC(=O)C(=Cc2ccc(C(=O)O)cc2)C(=O)Nc2ccc(C)cc2C)c(C)c1` it is 7.04 µM (active).
Take `COc1ccc(S(=O)(=O)NCc2ccccn2)cc1NC(=O)c1ccccc1`: the Potency was 15.8 µM (active).
As to `COc1cc(/C=C2\COC/C(=C\c3cc(OC)c(OC)c(OC)c3)C2=O)cc(OC)c1OC`, the Potency is 3.14 µM (active).
Same read-out and setting: the figure for `CCOC(=O)c1ccc(NC(=O)CSc2nc(-c3ccc(OC)cc3)cc(C(F)(F)F)c2C#N)cc1` is 23.1 µM (active).
Regarding `CCOC(=O)N1CCN(C(=O)c2cc(-c3ccc(OCC)cc3)nc3ccccc23)CC1`, the Potency was 7.04 µM (active).
As for `COc1ccccc1Nc1nnc(SCC2CCCCO2)s1` (stereo not drawn), the Potency is 17.7 µM (active).
As to `COc1cc(/C=C2/SC(=S)N(Cc3ccccc3)C2=O)cc(Cl)c1O`, the Potency was 2.23 µM (active).
Take `COc1cccc(CNCCSc2nnnn2C)c1OCc1ccc(F)cc1`: the max response was 2.02% (inactive).
For `O=C(C(=Cc1ccccc1)CN1CCCCC1)c1ccccc1`, the Potency is 3.14 µM (active).
The same measure, in the same setting: the figure for `Oc1cccc(Nc2nc(O)c(/C=C3\C=Nc4ccccc43)s2)c1` is 20.6 µM (active); for `Cc1c(C(=O)N2CCOCC2)[nH]c2c1C(=O)CC(c1ccccc1Cl)C2` (stereo not drawn) it is 8.86 µM (active).
Take `Cc1ccc2[nH]c(C)c(/C=C/c3cc[n+](C)cc3)c2c1`: the Potency was 0.627 µM (active).
Regarding `CCN(CC)c1cc(C)c(/C=C/c2ccnc3ccccc23)cc1C`, the Potency is 16.4 µM (active).
The same measure, in the same setting: the figure for `Nc1ccccc1/C=C/c1ccnc2ccccc12` is 16.4 µM (active); for `CCN(CC(=O)NCc1ccc(F)cc1)C(=O)/C=C/c1ccc(OC)c(S(=O)(=O)NC(C)C)c1` it is 3.53 µM (active).
Consider `CN(C)c1ccc(/C=C/c2cc(/C=C/c3ccc(N(C)C)cc3)c3ccccc3n2)cc1`, for which the Potency was 3.66 µM (active).
Regarding `O=C(c1ccccc1)C1C(=O)c2ccccc2C1=O`, the max response was -3.97% (inactive).
Turning to `Cc1cc2nc3c(=O)n(C4CCCCC4)c(=O)[nH]c3nc2cc1N`, the Potency is 7.31 µM (active).
For `Cc1ccc(Cc2c(C3CCCCC3)nc3ccc(C)cn23)cc1`, the max response was 27.2% (inactive).
On to `CC(=O)c1cccc(NC(=O)/C=C/c2ccc([N+](=O)[O-])s2)c1`, for which the Potency is 10.3 µM (active).
As to `COc1ccc(NC(=O)COC(=O)c2cc(OC)c(OC)cc2NC(=O)c2ccco2)cc1OC`, the max response is 9.25% (inactive).
Take `COc1cc2c(cc1OC)C1=CC(=O)C(=O)N1C(C)(C)C2`: the Potency is 14 µM (active).
For `COc1ccc2c(c1)c(/C=C/c1cc[n+](C)cc1)cn2C`, the Potency is 2.23 µM (active).
Take `COC(=O)C1=COC(C)C2CN3CCc4c([nH]c5cc(OC)c(OC)cc45)C3CC12` (stereo not drawn): the max response was -25.2% (inactive).
With `O=C(COc1ccccc1-c1ccccc1)NN=C1CCCC1`, the max response is -18.6% (inactive).
